Experimental data: ChEMBL document CHEMBL2218924, “A broad activity screen in support of a chemogenomic map for kinase signalling research and drug discovery” (Biochem J, 2013)

How the values were obtained:
[1] = target: Focal adhesion kinase 1 (Homo sapiens) (UniProt Q05397); details: at 10 µM
[2] = target: Fibroblast growth factor receptor 1 (Homo sapiens) (UniProt P11362); details: at 1 µM
[3] = target: Fibroblast growth factor receptor 1 (Homo sapiens) (UniProt P11362); details: at 10 µM
[4] = target: Fibroblast growth factor receptor 2 (Homo sapiens) (UniProt P21802); details: at 1 µM
Chain of Fibroblast growth factor receptor 2 (Homo sapiens) (P21802 22-821 limits assumed): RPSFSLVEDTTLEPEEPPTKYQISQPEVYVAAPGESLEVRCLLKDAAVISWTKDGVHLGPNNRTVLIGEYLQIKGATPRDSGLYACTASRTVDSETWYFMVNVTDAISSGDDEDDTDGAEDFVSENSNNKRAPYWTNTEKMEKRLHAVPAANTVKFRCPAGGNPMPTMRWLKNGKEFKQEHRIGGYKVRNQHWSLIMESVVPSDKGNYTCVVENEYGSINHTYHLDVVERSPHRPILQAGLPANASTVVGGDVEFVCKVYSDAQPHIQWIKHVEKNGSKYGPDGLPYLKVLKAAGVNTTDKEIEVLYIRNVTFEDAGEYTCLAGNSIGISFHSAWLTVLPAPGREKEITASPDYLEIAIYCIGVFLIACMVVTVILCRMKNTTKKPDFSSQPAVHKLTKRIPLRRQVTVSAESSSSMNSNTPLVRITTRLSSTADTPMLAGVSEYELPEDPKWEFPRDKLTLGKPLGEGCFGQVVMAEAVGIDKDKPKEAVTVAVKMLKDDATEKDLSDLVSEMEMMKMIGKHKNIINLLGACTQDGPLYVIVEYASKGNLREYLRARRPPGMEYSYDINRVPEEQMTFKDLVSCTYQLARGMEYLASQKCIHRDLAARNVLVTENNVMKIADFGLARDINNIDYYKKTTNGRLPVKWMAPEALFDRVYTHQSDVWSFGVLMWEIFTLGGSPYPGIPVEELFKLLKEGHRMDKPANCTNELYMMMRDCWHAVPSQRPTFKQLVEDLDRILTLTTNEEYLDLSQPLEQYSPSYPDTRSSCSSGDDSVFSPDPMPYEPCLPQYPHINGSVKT

[5] = target: Fibroblast growth factor receptor 2 (Homo sapiens) (UniProt P21802); details: at 10 µM
[6] = target: Fibroblast growth factor receptor 4 (Homo sapiens) (UniProt P22455); details: at 1 µM
Chain of Fibroblast growth factor receptor 4 (Homo sapiens) (P22455 22-802 limits assumed): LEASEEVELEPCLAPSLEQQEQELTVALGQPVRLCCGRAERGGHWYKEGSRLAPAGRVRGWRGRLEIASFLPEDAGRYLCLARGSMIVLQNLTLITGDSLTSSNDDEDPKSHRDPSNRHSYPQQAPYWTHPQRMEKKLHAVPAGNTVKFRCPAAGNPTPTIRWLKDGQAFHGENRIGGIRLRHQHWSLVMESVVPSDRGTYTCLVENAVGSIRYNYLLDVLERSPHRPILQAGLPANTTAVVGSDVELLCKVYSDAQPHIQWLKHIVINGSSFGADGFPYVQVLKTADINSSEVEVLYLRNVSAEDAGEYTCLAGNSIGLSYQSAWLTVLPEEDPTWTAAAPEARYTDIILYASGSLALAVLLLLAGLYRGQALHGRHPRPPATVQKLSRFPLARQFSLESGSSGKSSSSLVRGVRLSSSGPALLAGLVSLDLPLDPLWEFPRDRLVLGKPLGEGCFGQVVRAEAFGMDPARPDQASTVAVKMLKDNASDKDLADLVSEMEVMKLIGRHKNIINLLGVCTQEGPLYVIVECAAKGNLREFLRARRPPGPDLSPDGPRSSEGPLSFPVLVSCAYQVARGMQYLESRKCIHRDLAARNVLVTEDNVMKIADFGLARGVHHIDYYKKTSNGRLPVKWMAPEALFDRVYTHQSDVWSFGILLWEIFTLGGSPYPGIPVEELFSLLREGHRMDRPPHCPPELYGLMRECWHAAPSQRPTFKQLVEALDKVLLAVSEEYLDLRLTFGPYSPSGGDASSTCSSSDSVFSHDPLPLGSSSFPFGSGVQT

[7] = target: Fibroblast growth factor receptor 4 (Homo sapiens) (UniProt P22455); details: at 10 µM
[8] = target: Tyrosine-protein kinase Fer (Homo sapiens) (UniProt P16591); details: at 1 µM
Chain of Tyrosine-protein kinase Fer (Homo sapiens) (P16591 whole entry, looked up): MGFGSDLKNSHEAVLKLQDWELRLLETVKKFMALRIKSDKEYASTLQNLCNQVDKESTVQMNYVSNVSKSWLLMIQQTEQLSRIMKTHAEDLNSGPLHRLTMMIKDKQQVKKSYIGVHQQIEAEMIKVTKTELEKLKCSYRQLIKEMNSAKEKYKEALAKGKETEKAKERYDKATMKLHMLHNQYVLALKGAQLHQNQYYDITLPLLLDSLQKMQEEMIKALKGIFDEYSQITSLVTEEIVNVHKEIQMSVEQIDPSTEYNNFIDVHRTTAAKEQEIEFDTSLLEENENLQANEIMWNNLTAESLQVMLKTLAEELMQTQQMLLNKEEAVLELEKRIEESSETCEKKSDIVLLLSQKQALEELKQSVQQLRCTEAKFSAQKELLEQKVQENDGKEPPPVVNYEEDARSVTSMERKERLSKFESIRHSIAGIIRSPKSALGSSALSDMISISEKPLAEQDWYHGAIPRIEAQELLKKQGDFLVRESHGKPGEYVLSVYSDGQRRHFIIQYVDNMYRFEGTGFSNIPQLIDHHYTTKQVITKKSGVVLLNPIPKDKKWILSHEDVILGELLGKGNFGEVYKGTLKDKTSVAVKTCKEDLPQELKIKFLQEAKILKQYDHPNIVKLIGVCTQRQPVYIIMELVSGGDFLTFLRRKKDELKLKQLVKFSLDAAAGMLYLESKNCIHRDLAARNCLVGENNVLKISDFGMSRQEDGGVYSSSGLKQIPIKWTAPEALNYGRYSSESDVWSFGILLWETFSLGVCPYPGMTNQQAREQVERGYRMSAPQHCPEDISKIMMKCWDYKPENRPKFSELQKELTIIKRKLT

[9] = target: Fibroblast growth factor receptor 3 (Homo sapiens) (UniProt P22607); details: at 1 µM
Chain of Fibroblast growth factor receptor 3 (Homo sapiens) (P22607 23-806 limits assumed): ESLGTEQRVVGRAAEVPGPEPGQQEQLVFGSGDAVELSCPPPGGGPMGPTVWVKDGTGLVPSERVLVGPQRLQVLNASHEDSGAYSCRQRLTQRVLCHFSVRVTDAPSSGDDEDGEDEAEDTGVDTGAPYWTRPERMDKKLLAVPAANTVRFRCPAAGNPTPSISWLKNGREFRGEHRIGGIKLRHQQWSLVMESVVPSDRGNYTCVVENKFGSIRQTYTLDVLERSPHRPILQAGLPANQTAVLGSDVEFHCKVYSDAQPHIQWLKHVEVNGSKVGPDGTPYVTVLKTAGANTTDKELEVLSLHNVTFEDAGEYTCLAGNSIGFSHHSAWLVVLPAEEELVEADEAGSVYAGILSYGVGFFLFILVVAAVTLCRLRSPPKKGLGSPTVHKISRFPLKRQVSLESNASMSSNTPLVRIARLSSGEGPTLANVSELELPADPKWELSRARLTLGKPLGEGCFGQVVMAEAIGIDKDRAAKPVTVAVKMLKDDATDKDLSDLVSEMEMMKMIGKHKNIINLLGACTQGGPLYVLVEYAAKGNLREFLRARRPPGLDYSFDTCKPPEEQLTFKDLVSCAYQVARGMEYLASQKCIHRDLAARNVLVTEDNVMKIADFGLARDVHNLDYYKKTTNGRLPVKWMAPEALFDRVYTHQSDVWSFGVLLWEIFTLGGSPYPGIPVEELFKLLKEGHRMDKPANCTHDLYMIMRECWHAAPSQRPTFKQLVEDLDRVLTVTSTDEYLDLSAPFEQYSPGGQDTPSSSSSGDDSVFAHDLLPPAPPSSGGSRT

[10] = target: Fibroblast growth factor receptor 3 (Homo sapiens) (UniProt P22607); details: at 10 µM

Chain of Focal adhesion kinase 1 (Homo sapiens) (Q05397 2-1052 limits assumed): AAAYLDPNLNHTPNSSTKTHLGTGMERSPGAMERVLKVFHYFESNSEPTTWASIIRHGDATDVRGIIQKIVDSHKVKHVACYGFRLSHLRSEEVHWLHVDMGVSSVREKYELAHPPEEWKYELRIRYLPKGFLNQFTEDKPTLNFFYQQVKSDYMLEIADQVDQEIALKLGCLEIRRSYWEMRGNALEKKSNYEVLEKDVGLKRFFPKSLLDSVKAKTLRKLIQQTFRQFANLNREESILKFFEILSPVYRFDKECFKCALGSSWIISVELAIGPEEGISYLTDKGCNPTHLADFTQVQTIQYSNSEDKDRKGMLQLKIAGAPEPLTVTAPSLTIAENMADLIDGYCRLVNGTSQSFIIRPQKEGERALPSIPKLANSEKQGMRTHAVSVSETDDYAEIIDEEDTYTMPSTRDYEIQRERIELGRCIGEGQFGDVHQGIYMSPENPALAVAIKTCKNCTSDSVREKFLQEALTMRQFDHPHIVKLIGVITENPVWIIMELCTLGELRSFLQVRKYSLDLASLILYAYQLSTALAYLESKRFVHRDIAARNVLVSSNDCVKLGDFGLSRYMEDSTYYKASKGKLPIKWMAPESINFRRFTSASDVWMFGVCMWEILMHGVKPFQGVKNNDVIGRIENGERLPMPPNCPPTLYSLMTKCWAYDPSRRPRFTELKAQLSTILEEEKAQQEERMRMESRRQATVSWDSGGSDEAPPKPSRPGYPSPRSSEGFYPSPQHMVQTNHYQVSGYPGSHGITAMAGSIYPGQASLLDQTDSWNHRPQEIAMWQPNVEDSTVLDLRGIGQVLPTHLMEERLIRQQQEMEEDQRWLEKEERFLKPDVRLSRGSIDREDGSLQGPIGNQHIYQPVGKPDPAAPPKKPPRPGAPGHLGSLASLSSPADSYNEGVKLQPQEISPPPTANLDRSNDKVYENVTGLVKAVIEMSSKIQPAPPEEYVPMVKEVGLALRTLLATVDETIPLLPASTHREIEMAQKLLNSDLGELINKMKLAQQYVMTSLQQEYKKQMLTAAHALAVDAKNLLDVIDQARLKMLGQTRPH
Chain of Fibroblast growth factor receptor 1 (Homo sapiens) (P11362 22-822 limits assumed): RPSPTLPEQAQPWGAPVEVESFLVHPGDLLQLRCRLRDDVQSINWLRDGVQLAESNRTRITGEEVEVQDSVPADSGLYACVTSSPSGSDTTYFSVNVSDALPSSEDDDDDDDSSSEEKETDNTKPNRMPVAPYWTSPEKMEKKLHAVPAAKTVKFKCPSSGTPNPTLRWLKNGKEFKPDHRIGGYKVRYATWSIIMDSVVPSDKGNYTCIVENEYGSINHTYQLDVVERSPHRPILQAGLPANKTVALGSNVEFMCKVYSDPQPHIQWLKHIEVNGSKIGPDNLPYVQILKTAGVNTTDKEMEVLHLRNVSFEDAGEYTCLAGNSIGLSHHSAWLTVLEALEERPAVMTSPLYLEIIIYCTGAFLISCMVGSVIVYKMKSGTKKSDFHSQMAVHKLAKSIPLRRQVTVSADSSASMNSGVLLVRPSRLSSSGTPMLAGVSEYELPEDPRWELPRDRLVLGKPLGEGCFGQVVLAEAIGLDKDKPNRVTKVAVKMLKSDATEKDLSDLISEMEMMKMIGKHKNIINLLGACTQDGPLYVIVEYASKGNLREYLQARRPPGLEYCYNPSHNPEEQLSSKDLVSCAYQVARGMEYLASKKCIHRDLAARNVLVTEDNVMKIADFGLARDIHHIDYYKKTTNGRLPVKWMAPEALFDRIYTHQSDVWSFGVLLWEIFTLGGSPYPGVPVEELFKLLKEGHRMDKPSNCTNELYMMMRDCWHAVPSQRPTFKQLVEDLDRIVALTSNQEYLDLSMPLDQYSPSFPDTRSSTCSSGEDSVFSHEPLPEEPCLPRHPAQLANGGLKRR

SMILES | residual activity [1] | residual activity [2] | residual activity [3] | residual activity [4] | residual activity [5] | residual activity [6] | residual activity [7] | residual activity [8] | residual activity [9] | residual activity [10]
CCCCc1c(-c2ccc(O)cc2)[nH]c2nccnc12 | 19% | 41% | 11% | 85% | 59% | 127% | 99% | 86% | – | –
Nc1ncnc2c1c(-c1ccc(Oc3ccccc3)cc1)cn2C1CCCC1 | 46% | 13% | -1% | 37% | 3% | 100% | 46% | 100% | 41% | 7%
COc1cc2nccc(Oc3ccc(NC(=S)NC(=O)c4ccccc4C)cc3)c2cc1OC | 66% | 49% | 8% | 84% | 40% | – | 78% | 70% | 90% | 58%
O=C1C(Cl)=C(N2C(=O)CCC2=O)C(=O)c2ccccc21 | 90% | 118% | 94% | 100% | 89% | 98% | 91% | 87% | – | –
O=C1NC(=O)C(c2cn(CCCn3ccnc3)c3ccccc23)=C1Nc1ccccc1 | 71% | 77% | 17% | 113% | 57% | – | – | 102% | – | –
O=C1NC(=O)C(c2c[nH]c3ccccc23)=C1c1c[nH]c2ccccc12 | 44% | 9% | 1% | 37% | 9% | – | 71% | – | 27% | 4%
COc1ccc(Cl)cc1NC(=O)Nc1cc(C)nc2ccccc12 | 64% | – | – | – | – | – | – | – | – | –
CN(C)S(=O)(=O)c1ccc2c(c1)/C(=C/c1cc3c([nH]1)CCCC3)C(=O)N2 | 8% | 36% | 54% | 51% | 30% | 84% | 87% | 59% | – | 90%
Cc1cc(C)c(/C=C2\C(=O)Nc3ccccc32)[nH]1 | 9% | 65% | 13% | – | – | 124% | – | 100% | 80% | 68%
NC(=O)c1cccc(-c2cc(Nc3ccc(OC(F)(F)F)cc3)ncn2)c1 | 95% | 96% | 92% | – | – | – | – | – | – | –
O=C(c1cc2cc(O)ccc2[nH]1)c1cc2cc(O)ccc2[nH]1 | 65% | 40% | 5% | 83% | 24% | – | – | – | 70% | 20%
O=C1Nc2ccc(Cl)cc2/C1=C/c1cc(Cl)c(O)c(Cl)c1 | 58% | 93% | 53% | 80% | 39% | – | – | – | 96% | 62%
O=C(c1ccccc1)c1ccc(N2CCOCC2)cc1O | 85% | 98% | 73% | – | – | 116% | 95% | 125% | – | –
Cn1sc(=O)n(Cc2ccccc2)c1=O | 61% | 92% | 86% | – | – | – | – | 90% | 135% | 126%
CC(C)N(CCC(=O)c1ccc2ccccc2c1)Cc1ccccc1 | 85% | 125% | – | – | – | – | – | – | – | –
Cn1c2ccccc2c2c3c(c4c5ccccc5n(CCC#N)c4c21)CNC3=O | 17% | 7% | 6% | 53% | 46% | 111% | – | 4% | – | –

SMILES | residual activity [1] | residual activity [2] | residual activity [3] | residual activity [4] | residual activity [5] | residual activity [6] | residual activity [7] | residual activity [8] | residual activity [9] | residual activity [10]
CCCCc1c(-c2ccc(OC)cc2)[nH]c2nccnc12 | 49% | 46% | 46% | 88% | 60% | 109% | 91% | 84% | – | 114%
CCN(CC)CCNC(=O)c1c(C)[nH]c(/C=C2\C(=O)Nc3ccc(Cl)cc32)c1C | 4% | 7% | 1% | 14% | 3% | – | – | 79% | 8% | 1%
O=c1cc(N2CCNCC2)oc2c(-c3ccccc3)cccc12 | 88% | 105% | 84% | – | – | – | 67% | – | – | –
CCOC(=O)c1c(C)[nH]c(/C=C2\C(=O)Nc3ccccc32)c1C | 89% | 98% | 80% | 83% | 85% | – | – | – | – | –
O=c1cc(N2CCOCC2)oc2c1ccc1ccccc12 | 92% | 109% | 71% | 111% | 101% | – | – | – | – | –
O=C1Cc2c([nH]c3ccc(Br)cc23)-c2ccccc2N1 | 28% | 87% | 32% | – | – | – | 96% | – | 127% | 87%
Nc1ncnc2c1cnn2-c1ccccc1 | 95% | 127% | 94% | 96% | 83% | – | 97% | – | 76% | 83%
c1ccc(-c2cnc(Nc3ccc(OCCN4CCCC4)cc3)s2)cc1 | 46% | 59% | 8% | 80% | 28% | – | – | 111% | – | –
NC(=O)Nc1sc(-c2ccc(F)cc2)cc1C(N)=O | 9% | 29% | 5% | 50% | 10% | 106% | 91% | 83% | 81% | 15%
O=C(Nc1ccc(Cl)cc1)c1ccccc1NCc1ccncc1 | 73% | 75% | 10% | – | – | – | 78% | 131% | – | 73%
Nc1nccc(-c2c(-c3ccc(F)cc3)ncn2C2CCNCC2)n1 | 71% | 119% | 27% | 113% | 67% | – | – | – | 120% | 83%
CC(C)(C)n1nc(Cc2cccc3ccccc23)c2c(N)ncnc21 | 81% | 28% | 2% | 62% | 18% | 115% | 72% | 104% | – | –
NCCNc1ncc(C(N)=O)c(Nc2cccc(C(F)(F)F)c2)n1 | 7% | 113% | 68% | 100% | 80% | – | – | 102% | – | –
O=C1NC(=O)c2c1c1c3ccccc3[nH]c1n1cncc21 | 25% | 41% | 9% | 72% | 32% | 102% | 80% | – | 76% | 41%
CC(C)c1nn(-c2c(Cl)cccc2Cl)c2nc(Cc3ccc(OCCO)cc3)[nH]c(=O)c12 | 66% | 70% | 27% | 108% | 86% | – | – | 100% | 104% | 99%
Oc1cccc(-c2nc(N3CCOCC3)c3oc4ncccc4c3n2)c1 | 50% | 97% | 78% | 122% | 123% | – | 99% | 119% | – | –
